We go through five compounds from PubChem BioAssay.

Assay [1] is described as follows: compounds binding Alexa647 anti-His antibody – biochemical, small-molecule microarray, 635 nm fluorescence, artefact control for SMM control protein annotation, primary screen (AID 1128).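 Further: score merges feature fluorescence with signal-to-noise for each printed compound spot.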 To be noted: higher = more signal.
Assay [2] concerns Human papillomavirus type 1a E7 protein (residues 1-88). Kind of assay: HPV1a E7 small-molecule binders, primary screen, biochemical, small-molecule microarray, residues 1-88, 635 nm (AID 1129). To be noted: small-molecule microarray binding, fluorescence 635 nm; higher = more signal.
The target of assay [3] is Focal adhesion kinase 1 (Homo sapiens) (UniProt Q05397). Kind of assay: PTK2 protein binding on printed compound slides – biochemical, small-molecule microarray, 635/667 nm fluorescence, BSA, DTT, primary screen (AID 1130).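 Further: composite of spot emission at 667 nm and signal to noise over triplicate slides.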 To be noted: 635 nm fluorescence, higher = more signal.
Chain of Focal adhesion kinase 1 (Homo sapiens) (Q05397 whole entry, looked up): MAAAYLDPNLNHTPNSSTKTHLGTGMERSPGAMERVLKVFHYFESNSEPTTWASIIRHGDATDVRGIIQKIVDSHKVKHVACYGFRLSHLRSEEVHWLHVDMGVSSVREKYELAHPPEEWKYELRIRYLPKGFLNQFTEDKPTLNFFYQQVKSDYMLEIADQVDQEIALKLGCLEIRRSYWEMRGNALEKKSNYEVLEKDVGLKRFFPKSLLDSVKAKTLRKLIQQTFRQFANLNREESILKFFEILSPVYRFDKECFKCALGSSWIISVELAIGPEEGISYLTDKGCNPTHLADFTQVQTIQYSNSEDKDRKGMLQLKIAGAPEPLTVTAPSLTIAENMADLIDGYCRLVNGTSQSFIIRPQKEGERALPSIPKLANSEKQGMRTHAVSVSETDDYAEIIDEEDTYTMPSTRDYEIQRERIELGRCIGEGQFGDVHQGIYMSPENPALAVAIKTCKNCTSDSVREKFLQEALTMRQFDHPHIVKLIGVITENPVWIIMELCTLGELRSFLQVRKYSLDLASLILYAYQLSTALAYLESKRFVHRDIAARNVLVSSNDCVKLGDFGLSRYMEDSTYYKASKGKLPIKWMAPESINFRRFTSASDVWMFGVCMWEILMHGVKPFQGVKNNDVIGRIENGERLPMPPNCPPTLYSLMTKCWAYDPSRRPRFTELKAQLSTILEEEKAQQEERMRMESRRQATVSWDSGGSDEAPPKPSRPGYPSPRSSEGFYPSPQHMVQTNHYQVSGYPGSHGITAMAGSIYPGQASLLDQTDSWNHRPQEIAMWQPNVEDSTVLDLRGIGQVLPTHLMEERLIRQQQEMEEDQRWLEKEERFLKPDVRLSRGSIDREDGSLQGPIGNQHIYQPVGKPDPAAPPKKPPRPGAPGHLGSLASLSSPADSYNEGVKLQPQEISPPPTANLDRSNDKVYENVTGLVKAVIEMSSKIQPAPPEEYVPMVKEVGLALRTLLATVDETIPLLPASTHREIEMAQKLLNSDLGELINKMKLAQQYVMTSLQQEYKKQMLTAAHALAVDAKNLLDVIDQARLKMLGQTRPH
In assay [4] the test system is Fibrinogen (Alexa647-labelled). Kind of assay: Alexa647-fibrinogen binding to printed small molecules – biochemical, small-molecule microarray, 635/667 nm fluorescence, artefact control for SMM control-protein annotation, profiling panel (AID 1131).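 Further: z-score merges 667 nm fluorescence with per-spot signal-to-noise over triplicate slides.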 Conditions: fibrinogen-A647 binding fluorescence, higher = more signal.
The target of assay [5] is Follistatin (Homo sapiens) (UniProt P19883). Kind of assay: FST protein binding to printed compounds – biochemical, small-molecule microarray, 635/667 nm fluorescence, primary screen (AID 1132). To be noted: 635 nm fluorescence, higher = more signal.
Chain of Follistatin (Homo sapiens) (P19883 whole entry, looked up): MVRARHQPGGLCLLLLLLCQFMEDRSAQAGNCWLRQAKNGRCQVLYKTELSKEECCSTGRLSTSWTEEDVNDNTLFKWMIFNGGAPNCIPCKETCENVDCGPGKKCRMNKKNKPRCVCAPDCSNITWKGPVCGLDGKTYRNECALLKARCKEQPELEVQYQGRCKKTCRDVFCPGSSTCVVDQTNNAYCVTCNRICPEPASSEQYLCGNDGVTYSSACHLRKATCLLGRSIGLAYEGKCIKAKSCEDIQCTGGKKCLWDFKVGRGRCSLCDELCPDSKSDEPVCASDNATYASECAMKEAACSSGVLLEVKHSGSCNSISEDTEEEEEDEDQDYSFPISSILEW
Assay [6] deals with Fibroblast growth factor 2 (Homo sapiens) (UniProt P09038). Kind of assay: basic fibroblast growth factor binding to printed compounds – biochemical, small-molecule microarray, 635/667 nm fluorescence, primary screen (AID 1133). To be noted: FGF2, fluorescence 635/667, higher = more signal.
Chain of Fibroblast growth factor 2 (Homo sapiens) (P09038 whole entry, looked up): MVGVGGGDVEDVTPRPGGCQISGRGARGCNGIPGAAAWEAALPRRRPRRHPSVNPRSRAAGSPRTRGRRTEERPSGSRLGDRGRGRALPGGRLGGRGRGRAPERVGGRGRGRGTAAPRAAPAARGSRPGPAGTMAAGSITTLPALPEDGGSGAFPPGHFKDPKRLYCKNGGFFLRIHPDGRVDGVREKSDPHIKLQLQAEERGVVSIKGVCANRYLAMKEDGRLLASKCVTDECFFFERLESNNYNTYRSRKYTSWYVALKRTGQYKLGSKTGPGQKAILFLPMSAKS
Assay [7] is described as follows: JC-1 mitochondrial potential readout, lung cancer cells – cell-based, A549, JC-1 fluorescence, basal, 24 h, 100 nL, profiling panel (AID 1138).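 Further: A549 lung adenocarcinoma cells under basal conditions with no added stimulus; test concentration not given here.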 To be noted: higher = more signal.
Assay [8] deals with Lefty1. Kind of assay: Lefty1 protein binding to printed compounds – biochemical, small-molecule microarray, 635/667 nm fluorescence, primary screen (AID 1139). Conditions: fluorescence 635/667, higher = more signal.
For assay [9], the system named is wheat germ agglutinin (Triticum aestivum), Alexa647-labelled. Kind of assay: Alexa647-WGA lectin binding to printed small molecules – biochemical, small-molecule microarray, 635/667 nm fluorescence, artefact control for SMM control-protein annotation, profiling panel (AID 1140).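 Further: score merges 667 nm feature emission with signal to noise over triplicate slides.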 To be noted: WGA-A647 binding, 635 nm fluorescence, higher = more signal.
The target in assay [10] is Luciferin 4-monooxygenase (Photinus pyralis) (UniProt P08659). Kind of assay: inhibition of purified Photinus pyralis luciferase – biochemical, luminescence, purified enzyme, 2006 set, primary screen (AID 1141).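 Further: cell-free assay with purified firefly luciferase at 100 ng per well in PBS; test concentration not given here.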 To be noted: purified firefly luciferase, SteadyGlo luminescence, 30 min; higher = more signal, called active from +8 up or from −8 down.
Chain of Luciferin 4-monooxygenase (Photinus pyralis) (P08659 whole entry, looked up): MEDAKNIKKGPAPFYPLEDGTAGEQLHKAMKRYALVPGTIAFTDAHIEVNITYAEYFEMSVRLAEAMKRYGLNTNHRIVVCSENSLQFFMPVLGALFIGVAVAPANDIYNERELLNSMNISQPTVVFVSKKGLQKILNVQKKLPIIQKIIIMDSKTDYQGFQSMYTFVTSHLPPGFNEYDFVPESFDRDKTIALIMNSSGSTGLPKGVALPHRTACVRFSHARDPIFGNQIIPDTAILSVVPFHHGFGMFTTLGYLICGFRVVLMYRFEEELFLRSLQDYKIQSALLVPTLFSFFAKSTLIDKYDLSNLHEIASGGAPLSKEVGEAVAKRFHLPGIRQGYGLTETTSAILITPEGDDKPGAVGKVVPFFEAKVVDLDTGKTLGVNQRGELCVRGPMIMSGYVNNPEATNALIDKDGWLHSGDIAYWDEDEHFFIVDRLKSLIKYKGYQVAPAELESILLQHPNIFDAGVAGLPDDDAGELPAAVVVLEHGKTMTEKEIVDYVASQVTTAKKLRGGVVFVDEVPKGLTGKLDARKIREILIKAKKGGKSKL
The subject of assay [11] is Wnt5a (protein binding on small-molecule microarray). Nature of the assay: small molecules binding Wnt5a protein – biophysical, small-molecule microarray, 635/667 nm fluorescence, primary screen (AID 1142).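 Further: fluorescence read at 667 nm with signal to noise per printed feature.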 Conditions: 635 nm fluorescence, higher = more signal.
A short description of assay [12]: ATP-based viability of Huh7 replicon cells – cell-based, CellTiter-Glo luminescence, basal, 48 h, cytotoxicity control for HCV replication inhibitor project, primary screen (AID 1143).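 Further: Huh7 hepatoma cells carrying a hepatitis C replication reporter with no stimulus; test concentration not given here.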 Conditions: higher = more signal, called active from +8 up or from −8 down.
Assay [13] can be described thus: Pseudomonas biofilm growth suppression – PAO1 strain, BacTiter-Glo luminescence, LB-PBS, primary screen (AID 1144). Conditions: P. aeruginosa PAO1 biofilm, 12 h, higher = more signal.
The nature of assay [14]: basal CRE-LacZ reporter activity in PC12 – cell-based, unstimulated, primary screen (AID 1145). Conditions: no forskolin, luminescence, 4.5 h, higher = more signal, called active from +8 up or from −8 down.
The nature of assay [15]: forskolin-driven CRE-LacZ activity in PC12 – cell-based, CRE-LacZ reporter, forskolin-stimulated, primary screen (AID 1146).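 Further: PC12 cells with 6xCRE LacZ reporter stimulated by forskolin 10 µM; beta-galactosidase reporter signal reflecting CREB driven transcription.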 Conditions: luminescence, 4.5 h, higher = more signal, called active from +8 up or from −8 down.
Assay [16] concerns the target Streptavidin (Streptomyces avidinii) (UniProt P22629). Nature of the assay: compounds binding control protein streptavidin – biophysical, small-molecule microarray, 635/667 nm fluorescence, artefact control for SMM compound annotation, primary screen (AID 1147).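 Further: signal reflects streptavidin binding to arrayed compounds as a control protein.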 Conditions: higher = more signal.
Assay [17] can be described thus: probe aInhba binding on compound microarray – biochemical, small-molecule microarray, 635/667 nm fluorescence, primary screen (AID 1148).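 Further: score merges 667nm spot fluorescence with signal-to-noise for antibody binding to printed compounds.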 To be noted: higher = more signal.
Assay [18] concerns the target Torsin-1A (Homo sapiens) (UniProt O14656). Kind of assay: TOR1A wild-type binding on microarray – cell lysate, small-molecule microarray, lysate, 635/667 nm, primary screen (AID 1149). Conditions: COS7 hTOR1A-WT lysate, 635 nm fluorescence, higher = more signal.
The target is the same in assay [19]. Nature of the assay: torsin A mutant lysate binding on microarrays – cell lysate, small-molecule microarray, COS7 lysate, 635/667 nm fluorescence, primary screen (AID 1150).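 Further: score pools 667 nm emission and signal to noise measuring lysate protein binding.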 To be noted: COS7 hTOR1A mutant lysate, 635 nm fluorescence, higher = more signal.
For assay [20], the system named is Sonic hedgehog protein (Shh). Nature of the assay: Sonic hedgehog microarray binding compounds – biochemical, small-molecule microarray, 635/667 nm fluorescence, primary screen (AID 1151).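 Further: Shh protein binding to compounds spotted on small-molecule microarray slides; score combines spot fluorescence intensity with signal-to-noise across triplicate slides.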 Conditions: 635 nm fluorescence, higher = more signal.

Activity calls are given as the source filed them. Unless noted, how the calls were made is not given here.

Chain of Torsin-1A (Homo sapiens) (O14656 whole entry, looked up): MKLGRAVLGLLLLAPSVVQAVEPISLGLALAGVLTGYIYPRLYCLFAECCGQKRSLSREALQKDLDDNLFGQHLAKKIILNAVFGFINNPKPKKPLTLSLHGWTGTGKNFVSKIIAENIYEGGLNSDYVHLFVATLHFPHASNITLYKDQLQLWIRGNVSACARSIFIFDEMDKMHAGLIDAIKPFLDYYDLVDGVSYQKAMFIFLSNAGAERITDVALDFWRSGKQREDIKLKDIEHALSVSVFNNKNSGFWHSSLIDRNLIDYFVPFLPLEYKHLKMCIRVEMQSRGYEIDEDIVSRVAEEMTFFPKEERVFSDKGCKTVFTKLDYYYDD
Chain of Streptavidin (Streptomyces avidinii) (P22629 whole entry, looked up): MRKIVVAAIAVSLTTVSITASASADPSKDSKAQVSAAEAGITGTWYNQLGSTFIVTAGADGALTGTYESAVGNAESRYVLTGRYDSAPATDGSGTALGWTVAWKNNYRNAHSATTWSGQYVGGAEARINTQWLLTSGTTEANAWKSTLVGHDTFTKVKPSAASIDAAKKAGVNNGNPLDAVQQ

As to `NC(=O)N1C(=O)C2C(C1=O)C1C=C(c3ccc(CO)cc3)C2C(c2cccs2)N1Cc1cccc(OC(F)(F)F)c1` (stereo not given), the composite z-score in [1] is 1.16; in assay [2], 0.0253; in assay [3], 0.556; in [4] it was -0.0767; in [5], 0.704; in [6], -0.365. Also, the composite z-score in assay [8] worked out at 0.444; in [9] it was 0.949; in assay [11] it was 0.24; in [16] it was 0.514; in assay [17] it was 0.29; in assay [18] it was 0.635. Further, the composite z-score in assay [19] was found to be 0.522; in assay [20], 0.235. For the same compound, the z-score was 1.22 in assay [7]; -2.17 (inactive) in assay [10]; -3.63 (inactive) in assay [12]; 0.945 (inactive) in [13]; 1.08 (inactive) in [14]; -1.58 (inactive) in assay [15].
For `[N-]=[N+]=NCc1ccccc1[C@@H]1OC(c2ccc(OCCCO)cc2)=N[C@]1(Cc1ccccc1)C(N)=O`, the composite z-score in [1] was 0.888; in assay [2] it was 1.25; in assay [3], 1.22; in assay [4] it was 1.06; in [5], 1.28; in assay [6] it was 0.0766. Also, the composite z-score in [8] stood at 0.186; in [9], 1.06; in assay [11], 0.601; in assay [16], 2.03; in [17], 0.228; in [18], 0.162. The composite z-score in assay [19] was -0.106; in assay [20], -0.315. For the same compound, the z-score is 0.199 in [7]; -0.0322 (inactive) in assay [10]; -1.72 (inactive) in assay [12]; -1.85 (inactive) in assay [13]; -1.19 (inactive) in assay [14]; -2.1 (inactive) in assay [15].
With `CC(C)[Si]1(C(C)C)O[C@@H](c2ccccc2)c2cc(-c3ccc(-c4ccc(Cl)c(Cl)c4)o3)nc(-c3ccccc3)c21`, the composite z-score in assay [1] was 2.46; in [2], 0.361; in assay [3], -0.289; in assay [4], 0.291; in assay [5] it was -0.139; in [6], 0.0622. In addition, the composite z-score in [8] is -0.0995; in assay [9], 0.533; in assay [11], -0.0503; in assay [16], 0.105; in assay [17], -0.0044; in assay [18] it was -0.118. The values for the composite z-score in assay [19] and in assay [20] were 0.261 and 0.15, respectively. The z-score in assay [7] was -0.133; in assay [10], -0.266 (inactive); in [12], -0.62 (inactive); in [13] it was 0.115 (inactive); in [14], -1.12 (inactive); in [15], 2.02 (inactive).
On to `C=CCOC(=O)[C@H]1[C@@H]2C(=O)O[C@@H](c3ccccc3)[C@@H](c3ccccc3)N2[C@@H](c2ccc(OCCOC(=O)[C@H]3C[C@H]4C(=O)N[C@@H](CCCC[N+](C)(C)C)C(=O)N4[C@H]3c3ccc(O)cc3)cc2)[C@]12C(=O)Nc1ccc(I)cc12`, for which the composite z-score is 1.24 in [1]; 1.08 in assay [2]; 0.38 in [3]; -0.154 in [4]; 1.38 in [5]; 1.14 in assay [6]. Further, the composite z-score in assay [8] worked out at 1.27; in [9], 0.0577; in assay [11], 0.232; in [16] it was 0.134; in [17], 0.0759; in assay [18], 1.39. The composite z-score was -0.243 in [19] and 2.22 in assay [20]. Also, the z-score was 0.694 in assay [7]; -0.666 (inactive) in assay [10]; -0.326 (inactive) in assay [12]; -0.615 (inactive) in assay [13]; 0.415 (inactive) in assay [14]; -0.226 (inactive) in assay [15].
For the compound `CN(C)CCCC[C@@H]1NC(=O)[C@@H]2C[C@H](C(=O)NCCCCCCN)[C@H](c3cccc(OCCO)c3)N2C1=O`, the composite z-score in assay [1] worked out at 3.34; in assay [2], 1.2; in [3] it was 1.48; in assay [4], 0.936; in assay [5] it was 0.861; in [6], 0.357. In addition, the composite z-score in [8] came to 0.409; in assay [9] it was 1.49; in [11] it was 0.017; in assay [16], 2.1; in assay [17] it was 0.831; in assay [18] it was 1.17. Moreover, the composite z-score was found to be 1.99 in [19] and 0.68 in assay [20]. Besides, the z-score in assay [7] was -0.9; in assay [10] it was 0.132 (inactive); in [12], -0.96 (inactive); in [13] it was 0.168 (inactive); in assay [14], 0.139 (inactive); in [15], -0.347 (inactive).
